# Experimental data reported in PubChem BioAssay AID2685 (National Center for Advancing Translational Sciences (NCATS), 2010).
# “And” between values parts separate entries of the source, which are not always exact repeats. Identical values can stand only once. Among all 320,000 compounds or so, about 2,100 (0.66%) were called active. Not shown: some 53% with an inconclusive outcome. Calls follow the shape of the dose curve; as a rule, active = well fitted inhibition curve with a large enough effect in the signal ratio, with a control signal flat (not every such curve was filed as active); inconclusive = small, poorly fitted or top-dose-only effect, or effect the other way, or a change in a side signal; inactive = flat fitted curve, though single readings scatter; the % refers to the signal ratio. For the sample, actives were picked, then their nearest neighbours and some compounds at random.
# Assay: qHTS Assay for Lipid Storage Modulators in Drosophila S3 Cells;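 as to cell number change: cells counted by Cell Tracker Red CMTPX staining in the red channel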; as to lipid storage change, negative = inhibition: % is scaled to controls: 0 for no effect and ±100 for the full control effect
# Settings: BODIPY lipid droplet fluorescence, 18-24 h, cells fed with added oleic acid; cell number change: measured here: cell count max response; series mostly up to 46.1 µM; lipid storage change, negative = inhibition: at the top concentration
# Summary of the method: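 Drosophila S3 cells loaded with oleic acid (400 uM, as added) and compounds at several concentrations; lipid droplets imaged by 488-nm laser-scanning cytometry, 500–530 nm intensity and object ratio to cell channel. Percent activity normalized to 20 uM Triacsin C.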
# Potency is read from the fitted curve at half-maximal effect.
SMILES,"lipid storage change, negative = inhibition",cell number change,Potency,outcome
Cn1c2c(c(=O)n(C)c1=O)C(NC(=O)c1cccs1)(C(F)(F)F)C(=O)N2 (stereo not drawn),-10.5% (inactive),-6.48%,–,–
CC(C)N1C/C(=C/c2cccnc2)C(=O)/C(=C/c2cccnc2)C1,–,-15.1%,23.1 µM (active),–
CCc1ccc(-n2cnc3cc(C(=O)NCC(OC)OC)ccc32)cc1,1% (inactive),2.84%,–,–
O=C(NCCc1ccc(Cl)cc1)c1ccc2c(c1)OCO2,-3.03% (inactive),–,–,–
C/C(=N\O)C(=O)Nc1ccccc1,12.5% (inactive),5.48%,–,–
Cc1cc(C)nc(NS(=O)(=O)c2ccc(NC(=O)Nc3ccccc3F)cc2)n1,–,-10.1%,–,inactive
COc1ccc(S(=O)(=O)N(C)CC(=O)NCc2ccc3c(c2)OCO3)cc1,–,16.1%,2.06 µM (active),–
COc1ccc(NC(=S)Nc2ccccc2)cc1,–,1.43% and -1.32%,inactive,–
Cc1cc(C)c(C)c(S(=O)(=O)N[C@@H](C)C(=O)OCC(N)=O)c1C,-8.61% (inactive),-24.5%,–,–
CC(=O)Nc1ccc(S(=O)(=O)Nc2nnc(CC(C)(C)C)s2)cc1,-22.2% (inactive),0.722%,–,–
Cc1ccc(NC(=O)c2cc(S(=O)(=O)NCCC3=CCCCC3)ccc2F)cc1,-15.8% (inactive),-3.48%,–,–
CC(C)(C)c1ccc(/C=C(\C#N)C(=O)Nc2ccccn2)cc1,20.5% (inactive),9.55%,–,–
COc1ccc(/C=C2/N=C(SC3CCOC3=O)N(c3cccc(OC)c3)C2=O)cc1 (stereo not drawn),-2.83% (inactive),-7.72%,–,–
Cc1ccc(S(=O)(=O)Nc2cc(C(C)C)c(O)cc2C)cc1,6.78% (inactive),-20%,–,–
Cc1ccc(C(=O)Nc2nc(-c3ccccn3)cs2)s1,–,-8.64%,2.06 µM (active),–
CCCN(CCC)S(=O)(=O)c1ccc2c(c1)CCCN2C(C)=O,13.4% (inactive),-13.4%,–,–
O=[N+]([O-])c1cc(S(=O)(=O)N2CCCCCC2)ccc1F,–,-27.8%,14.6 µM (active),–
Cc1ccccc1/C=N/n1c(COc2ccccc2)n[nH]c1=S,13.7% (inactive),4.96%,–,–
COc1cc(-n2nc(C)c3c2OC(N)=C(C#N)C3c2ccccc2)c(Cl)c(Br)c1O (stereo not drawn),–,-5.47%,–,inactive
COc1ccc(C2CC(c3ccc(OC)cc3OC(C)=O)=NN2C(=O)c2ccccc2)cc1 (stereo not drawn),-12.8% (inactive),-16.6%,–,–

SMILES,"lipid storage change, negative = inhibition",cell number change,Potency,outcome
O=C(OCc1ccc(Cl)c(Cl)c1)c1ccc[nH]1,-19.8% (inactive),0.855%,–,–
Cc1ccc(N(C(=O)Cc2cccs2)C(C(=O)NC2CCCCC2)c2ccccn2)cc1C (stereo not drawn),-10.6% (inactive),4.06%,–,–
Cc1ccc(-c2csc3ncnc(SCC(=O)c4ccc5c(c4)OCCO5)c23)cc1,–,-23.9%,5.17 µM (active),–
CCOC(=O)c1sc2ccc(S(=O)(=O)N3CCOCC3)cc2c1N,-16.1% (inactive),-11.9%,–,–
Cc1ccc(C)n1NC(=O)c1ccc(Cl)cc1Cl,17.2% (inactive),0.742%,–,–
O=C(CCN1C(=O)/C(=C/c2ccccc2Cl)SC1=S)Nc1ccccn1,–,-0.66%,20.6 µM (active),–
CC(=O)N1CCN(S(=O)(=O)c2cccc(C(=O)OCc3cccc(F)c3)c2)CC1,–,-11.8%,6.51 µM (active),–
CCOc1ccc(N(CC(=O)NCCSCc2ccccc2)S(C)(=O)=O)cc1,-19.5% (inactive),10.5%,–,–
COCCNC(=O)C(C)Oc1ccccc1 (stereo not drawn),20.9% (inactive),20.2%,–,–
CNC(=S)N/N=C/c1cn(Cc2ccc(F)cc2)c2ccccc12,22.5% (inactive),-3.02%,–,–
CCOC(=O)C1CCN(c2cc3c(cc2NC(=O)c2ccccc2)n(C)c(=O)n3C)CC1,–,–,3.66 µM (active),–
Cc1ccc(S(=O)(=O)CCc2nc3ccccc3s2)cc1C,–,19.6%,18.4 µM (active),–
CCOC(=O)c1cc(-c2ccccc2)nn1Cc1cc(C)no1,-32.4% (inactive),-24%,–,–
COC(=O)c1ccccc1CSc1nsc(/C=C/N(C)C)c1C#N,9.5% (inactive),7.59%,–,–
CC(CN1CCCC(C(N)=O)C1)c1ccccc1 (stereo not drawn),-19.6% (inactive),-8.59%,–,–
CCN(CC)C(=O)C1CCN(S(=O)(=O)c2ccc(-n3cnnn3)cc2)CC1,-3.69% (inactive),1.39%,–,–
COc1cccc(NC2=NC3(CCCCC3)N=C(N)N2)c1,–,5.89%,6.51 µM (active),–
CC(C)CNC(=O)c1cccc2c1-c1ccccc1C2=O,14.4% (inactive),24.1%,–,–
COc1ccc(C2CC(c3cccs3)=NN2C(=O)CSc2nc3ccccc3o2)cc1 (stereo not drawn),–,-8.56%,9.2 µM (active),–
Cc1cccc(/N=C/c2nc(-c3ccccc3Br)oc2O)n1,8.31% (inactive),18.5%,–,–

SMILES,"lipid storage change, negative = inhibition",cell number change,Potency,outcome
CC(C)(CNS(=O)(=O)c1ccc(F)cc1)CNS(=O)(=O)c1ccc(F)cc1,–,6.92%,–,inactive
O=[N+]([O-])c1ccc(Oc2ccc(OCc3ccccc3)cc2)nc1,-0.254% (inactive),-9.11%,–,–
CCOc1ccc2oc(C(=O)OCC(=O)NC(=O)NC)c(C)c2c1,–,-6.07%,–,inactive
O=C(/C=C/c1cccc([N+](=O)[O-])c1)N1CCOCC1,–,–,–,inactive
OCCCNc1cc(-c2ccnc(Nc3cccc(Cl)c3)n2)ccn1,–,-20.1%,6.51 µM (active),–
COc1ccc(Br)cc1CSC(=N)N,1.61% (inactive),1.43%,–,–
Cc1c(C(=O)O)sc2nc(/C=C/c3cccc(O)c3)[nH]c(=O)c12,0.183% (inactive),5.19%,–,–
CCN(CC)c1ccc(C=C2C(=O)OC(c3ccccc3)OC2=O)cc1 (stereo not drawn),7.24% (inactive),18.7%,–,–
COCC(=O)Nc1nnc(COc2ccc(Cl)cc2)s1,–,-17.4%,–,inactive
CCOC(=O)c1c(C)[nH]c(C(=O)COC(=O)c2oc3ccc(OC)cc3c2C)c1C,–,-6.84%,–,inactive
Cc1cccc(NC(=O)CSc2nnnn2C)n1,–,-5.08%,–,inactive
NNC(=O)c1cc(C2CC2)nc2ccc(Br)cc12,–,-5.67%,–,inactive
CC1CCN(CCCNC(=O)C2CCC(CNS(=O)(=O)c3cccc4nsnc34)CC2)CC1 (stereo not drawn),–,–,–,inactive
COc1ccc(CC(=O)Nc2ccc(/C(C)=N\NC(=O)c3ccc(Br)o3)cc2)cc1,-18.3% (inactive),2.49%,–,–
Cc1c2cnn(CC(=O)NCc3ccccn3)c(=O)c2c(C)n1Cc1ccccc1,6.37% (inactive),-4.61%,–,–
CC(=C1C(=O)c2ccccc2C1=O)N1CCN(Cc2ccccc2)CC1,–,11.8%,–,inactive
Nc1cccc2c1C(=O)N(C(=O)/C=C/c1cccc(F)c1)C2=O,-19.8% (inactive),-23.5%,–,–
Cn1c(=O)c(C(=O)NCc2ccccc2)c(O)c2ccccc21,–,–,–,inactive
CN(C)c1c2ccccc2nc2c(F)c(F)c(F)c(F)c12,0.999% (inactive),-0.117%,–,–
